The list is a sample of the results.
aSyn UTR act – Activators working through SNCA 5'UTR binding (MLPCN). alpha-synuclein 5'UTR reporter, activators screen. activity score, % (tested at 7.5 µM), hits read low. 300,000 tested, 7.1% active. AID 1814; in the data active = activity score below about -60%
* hit, by the source's call.

SMILES	aSyn UTR act
O=C(Cc1ccccc1[N+](=O)[O-])NCc1ccc(Cl)cc1Cl	-142*
Clc1ccc(-c2nnc(NC3=NCCCCC3)o2)cc1	75
Cc1cc(NC(=O)c2ccccc2)sc1C	-142*
O=C(CSCC(=O)N1CCCCC1)Nc1nc(-c2ccc(Cl)s2)cs1	-118*
CC1CCCN(C(=S)NCCc2ccccc2)C1 (stereo not given)	-102*
COc1cccc(NC(=O)c2ccc3nsnc3c2)c1	-151*
Cc1cccnc1NC(=O)c1ccc(OCc2c(C)noc2C)cc1	-81*
c1ccc2sc(SCc3ccc(-c4nnco4)cc3)nc2c1	-156*
c1ccc2c(Nc3nc4c(s3)CCCC4)cccc2c1	-157*
Cc1ccc(/C=N/NC(=O)c2ccco2)cc1	-94*
Cc1ccn2cc(-c3ccc(Br)cc3)nc2c1	63
COc1ccc(COc2ccc3c(C)cc(=O)oc3c2)cc1	-131*
CSc1ccccc1OCc1cc(C(=O)NCc2cccc(C)n2)no1	-112*
Oc1ccccc1OCc1nc2ccccc2s1	-113*
CC(C)CCSc1nc2ccccc2[nH]1	-107*
CN(CC(=O)NCCc1ccccc1)Cc1ccco1	-81*
CCc1ccc(O)c(N=Cc2cccc(C)c2O)c1	-131*
CC(=O)N(Cc1ccc(F)cc1)C1=C(NCc2ccccc2)C(=O)c2ccccc2C1=O	92
CCCN(CCC)S(=O)(=O)c1ccc(C(=O)Nc2nnc(-c3cccc(OC)c3)o2)cc1	70
CCCCCn1cnc2c(sc3nc4c(cc32)CSC(C)(C)C4)c1=O	-130*
Cc1ccc(-c2noc(COc3ccccc3C)n2)cc1	-86*
CC(=O)c1ccccc1NC(=O)c1ccc2c(c1)NC(=O)C(C)S2 (stereo not given)	-135*
Clc1ccc(-c2cn3cccnc3n2)cc1	-132*
COc1cc2c(c(OC)c1OC)-c1ccc(OC)c(=O)cc1[C@@H](NC(C)=O)CC2	96
COc1ccccc1-c1cc(C(=O)NC2CCN(C)CC2)c2ccc(Cl)c(C)c2n1	101
SMILES	aSyn UTR act
Cc1cc(OCc2cc(C(=O)N3CCCCCC3)no2)cc(C)c1Cl	-132*
Cc1ccc(C(=O)c2c3ccc([N+](=O)[O-])cc3[n+]([O-])n2CCCN)cc1	63
CN1CCN(C2=C(Cl)C(=O)N(CCc3ccccc3)C2=O)CC1	-112*
Cc1c(OCC(F)(F)F)ccnc1CSc1nc2ccccc2[nH]1	-142*
CC1CCc2sc(C(=O)NCc3ccccn3)cc2C1 (stereo not given)	-112*
COc1cccc2c1C(=O)c1ccc3ccccc3c1C2=O	-141*
CCC(C)NC(=O)c1cc(CC(C)C)on1 (stereo not given)	-68*
CCSc1ncnc2c1sc1nc3c(cc12)COC(C)(C)C3	-123*
CCOC(=O)c1cnc2cc(-c3ccc(Cl)cc3)nn2c1N	-87*
O=C(Cn1cnc2ccccc2c1=O)c1ccc2ccccc2c1	-140*
Cc1cc(-c2nnc3n2N=C(c2ccc(F)cc2)CS3)n[nH]1	-77*
COC(=O)c1c(-c2cccs2)csc1NC(=O)c1cccnc1	-87*
CC(C)C(=O)Nc1ccc(C(=O)c2ccccc2)cc1	-88*
Cc1c(C(=O)OCC(=O)N2C(C)CCCC2C)oc2ccccc12 (stereo not given)	-118*
O=C(N/N=C1\CCCc2ccccc21)c1ccccc1Cl	-132*
C=CCSc1ncnc2c1oc1nc3c(cc12)COC(C)(C)C3	-141*
CC1CCC(NC(=O)c2ccc(NS(=O)(=O)c3ccc4[nH]c(=O)[nH]c4c3)cc2)CC1 (stereo not given)	-124*
COC(=O)c1ccc(/C=C/c2ccc3cccc(OC)c3n2)cc1	-97*
Cc1nc(-c2ccc(NC(=O)c3ccc(Br)o3)cc2)cs1	-175*
O=C(NC(=S)Nc1ccc(N2CCOCC2)cc1)c1ccccc1	-148*
CCN(CC)c1ccc(/C=N/Nc2nc(C)cc(=O)[nH]2)c(O)c1	95
C/C(=N\OCc1ccc(C#N)cc1)c1ccccc1	-120*
CCCCN(CC)C(=O)c1cc2cc3ccc(OC)cc3nc2o1	-111*
CC(C)(C)SCCNC(=O)/C=C/c1ccc(F)cc1	-68*
CCOc1ccc(NC(=S)c2ccncc2)cc1	-110*
SMILES	aSyn UTR act
CC(Oc1ccc(Br)cc1Cl)C(=O)Nc1ccncc1 (stereo not given)	-84*
O=S(=O)(c1ccccc1F)N1CCN(c2nc3ccccc3s2)CC1	-116*
N/C(Cc1cccc2ccccc12)=N\OC(=O)Cc1cccs1	-117*
O=C(NC(=S)Nc1ccccc1[N+](=O)[O-])c1ccccc1	-136*
Nc1nnnn1/N=C/C(Br)=C/c1ccccc1	-251*
Cc1ccc(/C=C/C(=O)NCCc2ccccc2)o1	-99*
CCOc1cc(/C=N/Nc2ccc(C(=O)O)cc2)ccc1OC(=O)c1ccccc1C	-91*
COc1ccc([N+](=O)[O-])cc1N/C(=N/S(=O)(=O)c1ccccc1)c1ccccc1	-70*
N#C/C(=C\c1ccccc1)c1ccccn1	-100*
COc1ccc(C(=O)CN2C(=O)c3ccccc3S2(=O)=O)cc1	101
CC(=O)Nc1ccc(N=Nc2ccccc2)cc1	-179*
Cc1csc2nc(CSc3nc4ccccc4o3)c(Br)n12	-129*
O=C(CN1C(=O)c2ccccc2S1(=O)=O)c1ccc(OC(F)F)cc1	86
Oc1ccc(/C=N/Nc2ncnc3c2ncn3Cc2ccccc2)cc1O	-67*
CN(C)C(=O)c1ccc2c(c1[N+](=O)[O-])C(=O)c1ccccc1C2=O	-116*
Cc1noc(C(=O)Nc2ccc3c(c2)OCO3)c1Cl	-205*
COc1cc(/C=C2\OC(=O)c3c(OC)cccc32)ccc1O	-172*
Cc1nn(-c2ccccc2)c(Cl)c1/C=N/Nc1nc2ccccc2n1C	-121*
O=C(NCCc1ccccc1)c1cccc(Br)c1	-131*
COc1cc(C(=O)O/N=C(\N)Cc2ccc([N+](=O)[O-])cc2)cc(OC)c1OC	81
COc1ccc(C2=NN(c3ccccc3)C(c3ccc(OC)c(OC)c3)C2)cc1 (stereo not given)	-76*
COc1ccccc1/C=N\N=C(\N)c1ccccn1	-175*
COc1cc(/C=C/c2noc(-c3ccccc3O)n2)ccc1OC(C)=O	-130*
CC1=NN(C(N)=S)C(=O)C1N=Nc1ccc(Cl)cc1 (stereo not given)	-143*
Cc1c(Cl)cccc1NC(=O)c1cc(C2CC2)on1	-207*
SMILES	aSyn UTR act
Oc1ccc(Cl)cc1-c1cc(-c2ccccc2Cl)[nH]n1	-158*
COc1ccc(-c2csc(NC(=S)NC(=O)/C=C/c3ccco3)n2)cc1OC	63
COc1ccc(C(=O)O/N=C(\N)c2ccccc2)cc1	-82*
Cc1ccc(O)c(NC(=S)NC(=O)/C=C/c2ccco2)c1	-170*
Cc1ccc(O)c(N=Cc2sc3ccccc3c2Cl)c1	-90*
CCN(CC)c1ccc(NC(=O)c2cnn(CC)c2)cc1	-95*
C(=N\NC1=Nc2cccc3cccc1c23)/c1ccccc1	-256*
COC(=O)c1ccn(Cc2ccccc2Cl)n1	-106*
O=C(/C=C/c1cn(-c2ccccc2)nc1-c1cccnc1)c1ccco1	-63*
c1ccc(COc2ccc(Nc3ncnc4nc[nH]c34)cc2)cc1	-85*
O=C(Nc1ccc2nc3n(c(=O)c2c1)CCCC3)c1cccc([N+](=O)[O-])c1	-103*
O=C(CSc1nnc(SCc2ccc(Cl)cc2)s1)N/N=C/c1c(Cl)cccc1Cl	-69*
Cc1nn2c(nc(N3CCCCC3)c3ccccc32)c1C=O	55
O=C(Nc1ccc(Cl)cc1)ON=C1CCCC1	-75*
CC(=O)c1cnc2nc(SCc3ccccc3)nn2c1C	-157*
